Assay results from PubChem BioAssay AID1347074 (Center for Chemical Genomics, University of Michigan, 2019).
Hit rate of the full screen: of about 47,000 compounds, about 2,800 (6%) were called active. For the sample, actives were picked, then their nearest neighbours and some compounds at random. A number with no mark means an inactive call. Rule as the data show it: active = z-score above about 3 (passing the limit was not always enough); inactive = the rest.

Molecular target: Endoribonuclease Dicer (Homo sapiens) (UniProt Q9UPY3)
Sequence (Q9UPY3 whole entry, looked up): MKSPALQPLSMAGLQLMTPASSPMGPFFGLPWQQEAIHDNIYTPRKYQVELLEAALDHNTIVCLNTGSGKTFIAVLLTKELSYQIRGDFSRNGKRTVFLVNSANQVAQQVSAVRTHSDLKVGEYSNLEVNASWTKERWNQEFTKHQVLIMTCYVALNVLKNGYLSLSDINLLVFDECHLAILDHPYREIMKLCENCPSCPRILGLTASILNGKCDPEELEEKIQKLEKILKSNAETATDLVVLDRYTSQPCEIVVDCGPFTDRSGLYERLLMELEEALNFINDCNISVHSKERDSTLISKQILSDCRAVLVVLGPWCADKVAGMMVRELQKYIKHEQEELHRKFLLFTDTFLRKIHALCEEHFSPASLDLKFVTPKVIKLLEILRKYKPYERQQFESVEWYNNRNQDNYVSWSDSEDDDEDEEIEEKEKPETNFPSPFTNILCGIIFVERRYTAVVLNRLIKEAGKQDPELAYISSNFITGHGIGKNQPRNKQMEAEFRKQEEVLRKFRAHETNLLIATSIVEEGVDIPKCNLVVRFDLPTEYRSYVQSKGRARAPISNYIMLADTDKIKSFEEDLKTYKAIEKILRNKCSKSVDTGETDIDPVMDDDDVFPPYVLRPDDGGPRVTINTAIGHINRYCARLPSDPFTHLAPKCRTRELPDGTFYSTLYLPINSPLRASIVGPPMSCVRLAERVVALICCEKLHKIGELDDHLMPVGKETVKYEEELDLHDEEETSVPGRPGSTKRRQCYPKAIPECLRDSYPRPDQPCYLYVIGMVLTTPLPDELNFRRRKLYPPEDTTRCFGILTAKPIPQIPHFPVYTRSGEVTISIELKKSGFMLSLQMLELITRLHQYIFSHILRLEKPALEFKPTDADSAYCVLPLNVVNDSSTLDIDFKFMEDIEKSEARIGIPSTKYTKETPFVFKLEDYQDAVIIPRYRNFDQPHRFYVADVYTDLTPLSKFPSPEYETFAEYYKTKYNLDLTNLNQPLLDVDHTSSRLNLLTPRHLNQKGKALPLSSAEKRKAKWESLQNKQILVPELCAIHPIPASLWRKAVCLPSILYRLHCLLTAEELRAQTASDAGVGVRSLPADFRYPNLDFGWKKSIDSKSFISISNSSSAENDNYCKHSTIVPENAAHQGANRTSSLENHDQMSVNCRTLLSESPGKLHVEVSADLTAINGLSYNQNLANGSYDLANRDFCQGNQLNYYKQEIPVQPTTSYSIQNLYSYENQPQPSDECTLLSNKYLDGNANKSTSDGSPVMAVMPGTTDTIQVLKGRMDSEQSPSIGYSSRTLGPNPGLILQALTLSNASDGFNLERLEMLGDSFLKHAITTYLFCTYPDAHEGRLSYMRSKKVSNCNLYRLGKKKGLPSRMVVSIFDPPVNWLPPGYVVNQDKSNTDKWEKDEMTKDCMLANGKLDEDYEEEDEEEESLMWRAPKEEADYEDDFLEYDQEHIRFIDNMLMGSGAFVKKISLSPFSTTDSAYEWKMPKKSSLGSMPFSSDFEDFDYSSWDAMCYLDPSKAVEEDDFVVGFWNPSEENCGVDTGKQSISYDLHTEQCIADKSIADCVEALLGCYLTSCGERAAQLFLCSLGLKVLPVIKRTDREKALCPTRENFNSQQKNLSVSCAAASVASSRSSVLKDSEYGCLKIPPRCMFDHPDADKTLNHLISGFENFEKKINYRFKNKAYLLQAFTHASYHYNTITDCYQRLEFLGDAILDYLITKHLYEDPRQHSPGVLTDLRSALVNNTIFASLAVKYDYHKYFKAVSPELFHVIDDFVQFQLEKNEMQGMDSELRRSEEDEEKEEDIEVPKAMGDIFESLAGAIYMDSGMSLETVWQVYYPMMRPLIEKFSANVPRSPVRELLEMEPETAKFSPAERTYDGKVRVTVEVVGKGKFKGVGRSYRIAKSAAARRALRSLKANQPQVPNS
Test: inhibitors of Dicer pre-microRNA processing, primary screen, biochemical, cat-ELCCA, chemiluminescence (AID 1347074);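 also: plate controls were vehicle for no effect and no enzyme for full effect; higher signal means more uncleaved substrate so more Dicer inhibition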
Details: cat-ELCCA pre-miR-21 Dicer processing, at 25 µM, stronger effect = higher value

Compound | z-score
O=C1COCC(=O)N1c1ccc(F)cc1F | 2.81
COC(=O)c1cc(NC(=O)NC(=O)c2c(Cl)cccc2Cl)ccc1S(=O)(=O)Cc1ccc(Cl)cc1 | 1.45
Nc1cccc(CCc2nc3ccccc3[nH]2)c1 | 1.56
COc1cccc(-n2[nH]nnc2=S)c1 | 1.1
Brc1cccc(CN2CCN(Cc3cccnc3)CC2)c1 | 1.06
O=c1n(Cc2ccccc2)c2ccccc2n1Cc1ccccc1 | -0.36
CCOC(=O)C1Cn2c(nc3c(c2=O)C(C)(CC)Cc2ccccc2-3)S1 (stereo not drawn) | 3.52 (active)
CNC(=O)NC(=O)CSc1ncnc2sc(-c3ccccc3)cc12 | -1.14
CS(=O)(=O)N1N=C(c2c(-c3ccccc3)c3cc(Cl)ccc3[nH]c2=O)CC1c1cccs1 (stereo not drawn) | 0.27
COc1ccc(S(=O)(=O)N(C(=O)c2ccncc2)c2ccc3oc(=O)sc3c2)cc1OC | 3.3 (active)
Fc1ccc(Nc2nnns2)cc1 | 2.65
COC(=O)c1c(C)oc2ccc(N(C(=O)Oc3ccccc3)S(=O)(=O)c3ccccc3)cc12 | -0.23
COC(=O)c1sccc1NNS(=O)(=O)c1ccc(C)cc1 | 0.67
CC(C)OC(=O)C1C(=O)CC(C)(O)C(C(=O)OC(C)C)C1c1ccc(O)cc1 (stereo not drawn) | -0.2
O=C(Nc1cccc(C(F)(F)F)c1)Nc1ccccc1SCc1ccc(Cl)cc1 | -1.32
Cn1nc(-c2ccc(Cl)cc2)[nH]c1=O | -1.42
CCCCOCC1CC2(CC(C)(c3csc(Nc4ccccc4Cl)n3)OC2=O)C(=O)O1 (stereo not drawn) | 0.26
O=C(CSc1nc2ccccc2nc1N1CCCC1)NCc1cccs1 | 3.04 (active)
O=C(Nc1cccc(F)c1)c1sc2ccccc2c1Cl | 4.06 (active)
O=C1C(=O)N(c2cccnc2)C(c2ccc(Br)cc2)/C1=C(\O)c1ccc(Cl)cc1 (stereo not drawn) | 0.32
Cc1ccc2oc(-c3cccc(N4C(=O)c5cccnc5C4=O)c3)nc2c1 | -1
CC1CC(=O)Nc2ccccc2N1C(=O)Nc1cccc(Cl)c1Cl (stereo not drawn) | -0.93
CCOC(=O)/C(C#N)=C/N=C(N/N=C(\C)c1cc2ccccc2o1)SC | -2.01
COC(=O)c1cc(OC)c(OC)cc1N1C(=O)c2ccccc2C1=O | 0.34
CCCC1CCc2c(sc(NC(=O)COc3ccc(Cl)cc3)c2C(N)=O)C1 (stereo not drawn) | -0.31
c1ccc(Nc2nc(-c3ccncc3)cs2)nc1 | 2.79

Compound | z-score
COc1cccc(-c2ccc(-c3noc(-c4cccc(OC)c4)n3)c(OC)n2)c1 | 0.01
Clc1ccc(-c2nn3c(-c4ccc(Cl)cc4)nnc3s2)cc1 | 0.14
Cc1cc(C)nc(N2CCN(c3ncnc4sc5c(c34)CCCC5)CC2)n1 | 5.88
COc1ccc2c(c1)CCc1sc(N)nc1-2 | -2.97
CSc1n[nH]c(N)c1-c1ccccn1 | 6.44 (active)
CCOC(=O)Cc1nnc2c(Nc3cccc(Br)c3)nc3nonc3n12 | 3.07 (active)
CC(C)(C)n1cnnc1Sc1ccc([N+](=O)[O-])cn1 | 2.43
CCC(C)c1ccc(O)c(/C=N/Nc2ccccc2)c1 (stereo not drawn) | 6.05 (active)
Cc1cc(C)c2c(n1)sc1c(=O)n(C)cnc12 | 1.74
CCN1C(=O)C2(/C(=C(/O)c3ccccc3)C(=O)C(=O)N2CCCOC)c2ccccc21 (stereo not drawn) | 3.53 (active)
CC1CCN(C(=S)NC2CC3CCC2C3)CC1 (stereo not drawn) | 2.37
O=C(NC1(NCc2ccc(Cl)cc2)C(=O)c2ccccc2C1=O)c1ccc(C(F)(F)F)cc1 | 0.41
Oc1ccccc1C=NCCCN=Cc1ccccc1O | 4.14 (active)
CCOC(=O)c1c(C)n(CCOc2ccc(F)cc2)c2ccc(O)cc12 | 4.76 (active)
O=C(Nc1ccc2c(c1)OCC1CCCN21)C1=Cc2ccccc2OC1 (stereo not drawn) | 4.37 (active)
Cc1c(Br)c([N+](=O)[O-])nn1CC(=O)NCCCn1ccnc1 | -0.68
O=S(=O)(c1ccc(C2Nc3ccc(Cl)cc3C3C=CCC32)cc1)N1CCOCC1 (stereo not drawn) | -0.43
CC1=C(C(=O)OCC2CCCO2)C(c2ccc(-c3ccccc3)cc2)C2=C(CCCC2=O)N1 (stereo not drawn) | 1.9
COc1cc2c(cc1OC)C(c1ccccc1)=NC(C)(C)C2 | 0.36
CCCC1=NN(c2ccc(S(N)(=O)=O)cc2)C(=O)C1 | -4.3
COc1ccc(Cl)cc1NC(=O)CSc1nc2ncccc2[nH]1 | 3.45 (active)
O=C(O)CCC(=O)c1ccc2ccccc2c1 | 0.56
O=C1CC(=O)CC(c2cccc(Cl)c2)C1 | -0.3
CCOC(=O)c1cc(CC)sc1NC(=O)c1cccc(C(F)(F)F)c1 | 0.82
CSc1nnc(/N=C/c2ccccc2O)s1 | 0.16
CN(C(=O)CSc1nc(C2CCCCC2)c(C#N)c(=O)[nH]1)c1ccccc1 | -0.59

Compound | z-score
CSC(=Nc1ccccc1C(F)(F)F)N1CCCC1 | 1.69
C=C1c2c(Cl)ccc(O)c2C(O)=C2C(=O)[C@]3(O)C(O)=C(C(N)=O)C(=O)[C@@H](N(C)C)[C@@H]3[C@@H](O)C12 (stereo partly drawn) | 15.5 (active)
O=C(NNc1nc(-c2ccc(F)cc2)cs1)c1ccc(Cl)cc1 | 5.33 (active)
O=C(Oc1ccc(Br)cc1)c1cccnc1 | 5.46 (active)
CC(Oc1cccc2c(=O)c3ccccc3oc12)C(=O)O (stereo not drawn) | -0.48
Oc1ccc(C2Nc3cccc4cccc(c34)N2)cc1 | 0.15
Cc1ccc(C2CC(C(F)(F)F)n3ncc(C(=O)N(C)Cc4cn(C)nc4C)c3N2)cc1 (stereo not drawn) | -1.27
Cc1ccc(NC(=O)C/C(N)=N/O)cc1Cl | 1.48
CCCCOC(C)n1cc(Br)c(=O)[nH]c1=O (stereo not drawn) | 0.67
CCCCCOC(=O)COc1ccc2c(=O)c(Oc3cccc(C)c3)coc2c1 | -1.17
COc1cccc(CNC2CS(=O)(=O)CC2O)c1 (stereo not drawn) | 0.5
OC(CN1CCN(C(c2ccccc2)c2ccccc2)CC1)Oc1cccc(C(F)(F)F)c1 (stereo not drawn) | 2.86
NS(=O)(=O)c1ccc2c(c1)OCCO2 | -0.87
COC(=O)C1=C(C)NC2=C(C(=O)CC(c3ccccc3)C2)C1c1ccc(C)cc1 (stereo not drawn) | 0.18
CCn1nc(C)cc1-c1n[nH]c(=S)n1-c1ccccc1 | -0.98
CC1=C(C(=O)OC2CCCCC2)C(c2cccnc2)C2=C(CCCC2=O)N1 (stereo not drawn) | -0.48
Cc1cc(Br)ccc1Nc1ncnc(N)n1 | 0.67
COc1ccc(S(=O)(=O)N2CCCCC2)cc1Br | 4.32 (active)
Nc1nc2c(c(=O)[nH]1)C(c1ccccc1F)CC(=O)N2 (stereo not drawn) | -1.01
Cc1nc2ccccc2n1C1CC(=O)N(c2ccccc2)C1=O (stereo not drawn) | 0.3
Cc1cc(C)c2oc(-c3ccc(C)c(NC(=O)C(C)C)c3)nc2c1 | 0.37
CSC(=NCc1ccco1)Nc1ccc(Cl)cc1 | 2.16
CCOC(=O)C1=C(N)Oc2c(Br)cc(Cl)cc2C1C(C#N)C(=O)OCC (stereo not drawn) | 2.22
Cc1cc(C)n(C(=O)COc2ccc3ccccc3c2Br)n1 | 2.85
O=C(O)c1ccc(N2C(=O)CC(N3CCCCC3)C2=O)cc1 (stereo not drawn) | -0.35
Cc1ccc(-n2c(C)nc3sc4c(c3c2=O)CCC(C)C4)cc1 (stereo not drawn) | -0.76

Compound | z-score
CN(C)c1ccc(NC(=O)CSc2nc(-c3ccco3)cc(C(F)(F)F)n2)cc1 | -1.78
CCc1ccc(C2C(C(=O)OC)=C(C)NC3=C2C(=O)CC(C)(C)C3)cc1 (stereo not drawn) | 0.1
O=C1c2ccccc2C(=O)N1CN1CCC(CCCC2CCN(CN3C(=O)c4ccccc4C3=O)CC2)CC1 | 2.46
CCc1ccnc(NC(=O)Nc2ccc(OCc3ccccc3)cc2)c1 | 0.13
O=C1C(=O)N(CCCn2ccnc2)C(c2ccncc2)/C1=C(\O)c1ccc(Cl)cc1 (stereo not drawn) | 1.19
COc1ccc(C(=O)COc2cc3c(C(=O)OC(C)C)c(C)oc3cc2Br)cc1 | 0.17
CCCc1nnc(N2C(=O)c3oc4ccc(F)cc4c(=O)c3C2c2ccc(OC)cc2)s1 (stereo not drawn) | 1.52
COC(OC)c1nc(SCc2ccc(Cl)cc2)ncc1C(=O)O | -1.32
CCOC(=O)N1CCc2c(sc3c2C(=O)NC(c2ccccc2F)N3)C1 (stereo not drawn) | 1.08
Cc1onc(-c2ccccc2Cl)c1C(=O)OCC(=O)c1ccccc1 | 4.29 (active)
C/C(=N\OC(=O)Nc1ccc(Cl)cc1)c1cc(-c2ccccc2)no1 | -0.26
C1=C(c2cccs2)CC(c2cccs2)=NN=C1c1cccs1 | 3.06 (active)
O=C(Nc1ccc(F)cc1F)N1CCN(c2ccccn2)CC1 | 2.53
O=C(O)C1=Cc2cc(Cl)ccc2OC1 | 1.52
Cc1cc(-c2ccccc2)n2nc(-c3ccccc3)cc2n1 | 0.87
Nc1cc(-c2ccccc2)nn1-c1ccccc1 | -0.41
CCCOc1ccc(N2C(=O)CC(N3CCC(C)CC3)C2=O)cc1 (stereo not drawn) | 1.2
O=C(CSc1nc(-c2ccc(F)cc2)cc(C(F)(F)F)n1)N1CCOCC1 | -0.77
Cc1ccc(-c2nc3ccccc3[nH]2)cc1N | 0.04
CN(C)c1ccc(C(=S)c2ccc(N(C)C)cc2)cc1 | 0.42
CCOC(=O)N/N=C/c1ccccc1Cl | -1.05
COc1ccc(O)c(C2=NN3C(C2)c2cccc(OC)c2OC3c2ccccc2)c1 (stereo not drawn) | 1.51
CCn1c(=O)c2c(n3c(SCC(N)=O)nnc13)-c1ccccc1CC21CCCCC1 | 5.92 (active)
COc1ccccc1N1CCN(S(=O)(=O)c2ccc(Br)cc2)CC1 | 1.29
O=C(CSc1nc2ccccc2nc1N1CCOCC1)Nc1ccccc1 | 1.99
